Source: PubChem BioAssay (NCATS)
Active and inactive are the calls of the source. Calls follow the shape of the dose curve; as a rule, active = well fitted inhibition curve with a large enough effect; inconclusive = small, poorly fitted or top-dose-only effect; inactive = no such curve, though single readings can be large or run the other way.

These molecules were tested against Single-stranded DNA cytosine deaminase (Homo sapiens) (UniProt Q9GZX7) (assay: Validation qHTS assay for inhibitors of Activation Induced Cytidine Deaminase (AID): AID signal (AID 1347429)). Conditions: Recombinant AID, FRET ssDNA deamination with UDG, fluorescence; series mostly up to 115 µM; activity change, negative = inhibition: at the top concentration.
From the text: Assay Provider (PI) Patricia Gearhart Ph.D. National Institute on Aging National Institute of Health (NIH), Bethesda, MD Assay Provider (PI) Rahul Kohli Ph.D. Perelman School of Medicine University of Pennsylvania, Philadelphia, PA Activation-Induced Deaminase (AID) is a cytosine deaminase which converts cytosine into uracil within stretches of ssDNA. The presence of uracil in DNA initiates a cascade of mutagenic DNA repair to introduce point mutations and DNA double strand breaks. Specific targeting of AID to the immunoglobulin heavy chain loci (Igh) promotes mutagenesis in the antibody variable region for somatic hypermutation (SHM) or switch regions leading to class switch recombination (CSR). However, AID also plays a role in accumulating unnecessary mutations across the genome. Mis-targeting of AID results in the initiation of tumor development and leads to greater drug resistance among cancer cells when continually expressed. To identify an AID inhibitor, a small molecule library will be screened in collaboration with NCATS core facility at NIH. To confirm biological function, inhibitors will be examined in an in vitro murine B-cell activation assay and subsequent secondary validation screens. Top molecules will be further screened to identify inhibitory efficacy against a wild type primary splenocytes assay. Using these approaches, we hope to identify a small molecule with great efficacy and low toxicity for use as a molecular probe to further characterize AID's intricacies, or even as a therapeutic. A FRET based analysis of cytosine deamination, was developed to identify potential inhibitors of AID catalytic activity. This screen has two signal output, Read 1 evaluates the AID inhibition response. The second readout (Read 2) evaluates UDG response and is uses as a counterscreen to exclude false positive inhibitors. Inhibition in AID and inactivity in the UDG signal is the desired outcome for this assay.
PROTOCOL TABLE SEQUENCE No. (e.g., 1, 2, 3, etc.); […] (e.g., Cells, Incubation, Reagent, etc.); VALUE; DESCRIPTION 1a; Reagent; 3 uL; [4/3x] […] 250 nM DJC20 / 250 nM DJC23 [Substrate] 5; Time; 4 hr; incubation at room temperature 6; Reagent; 4 uL; [2x] 250 mM NaOH 7; Time; 15 sec; centrifuge at 1000 rpm 8; Time; 30 min; incubation at room temperature 9a; Detection; fluorescence (Read 1: AID); EnVision (PerkinElmer) plate reader, 540 excitation and 590 emission filters 9b; Detection; fluorescence (Read 2: UDG); EnVision (PerkinElmer) plate reader, 560 excitation and 665 emission filters NOTES (numbers refer to sequence above) 1a; Reagents were dispensed in a medium-binding black solid-bottom Greiner plates (789176F) using a BioRptr liquid dispenser. Dispense 3 uL of [4/3x] 1 uM AID (provided by Kohli lab) and [4/3x] 2 U/mL UDG (NEB M0280L) into columns 1, 2, 5 to 48. 1b; Dispense 3 uL of [4/3x] 2 U/mL UDG into column 3. 1c; Dispense 3 uL of [4/3x] 1 uM AID into column 4. 2a; Compound ([…] [uM] (0.64; 3.2; 16; 80; 400; 2,000; 10,000; 20,000) double pin-transferred (Dip Factor = 2) using the Kalypsys (Wako USA) pintool equipped with a 1536 pinhead for a final concentration range of 7.32 nM - 114 uM. 2b; 10 mM Aurintricarboxylic Acid (Sigma A1895) (ATA, 8-point, n = 2, 1:2.5 dilution in column 2) double pin-transferred (Dip Factor = 2) using the Kalypsys (Wako USA) pintool equipped with a 1536 pinhead for a [final] range of 186 nM - 114 uM. 3; Room temperature incubation. 4; Dispense 1 uL of substrate mixture from the Kohli lab [4x] […] DJC20 and [4x] 250 nM DJC23 into columns 1 to 48 . 5; Room temperature incubation. 6; Dispense 4 uL of substrate mixture [2x] 250 mM NaOH into columns 1 to 48. 7; Centrifugation step to remove bubbles. 8; Room temperature incubation 9a; Fluorescence signal (column label AID) was read using the EnVision plate reader. Excitation filter = 540(8) nm, barcode = 311; Emission filter = 590(20) nm, barcode = 217; Mirror = D555, barcode = 405. […]
% is scaled to controls: 0 for no effect and ±100 for the full control effect.

Chain of Single-stranded DNA cytosine deaminase (Homo sapiens) (Q9GZX7 whole entry, looked up): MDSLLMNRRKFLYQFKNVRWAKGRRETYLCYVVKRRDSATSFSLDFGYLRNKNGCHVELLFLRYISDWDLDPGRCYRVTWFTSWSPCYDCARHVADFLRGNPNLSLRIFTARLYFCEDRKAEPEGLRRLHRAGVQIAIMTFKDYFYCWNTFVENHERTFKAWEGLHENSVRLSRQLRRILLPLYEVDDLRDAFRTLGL

Row | SMILES | activity change, negative = inhibition | outcome
1 | O=P1(N(CCCl)CCCl)NCCCO1 (centres undefined) | 4.93% (inactive) | 
2 | O=C(O)CCCc1ccc(N(CCCl)CCCl)cc1 | 6.55% (inactive) | 
3 | Cc1ncsc1CCCl | 10.4% (inactive) | 
4 | CCC1(c2ccc(N)cc2)CCC(=O)NC1=O (centres undefined) | 8.98% (inactive) | 
5 | COc1ccc2c(c1OC)C(=O)O[C@H]2[C@@H]1c2cc3c(cc2CCN1C)OCO3 | 30.9% (inactive) | 
6 | CC(C)c1cccc(C(C)C)c1O | 20% (inactive) | 
7 | CC(C)(C)NCC(O)c1ccccc1Cl (centres undefined) | 18.7% (inactive) | 
8 | CN1C(=O)CCS(=O)(=O)C1c1ccc(Cl)cc1 (centres undefined) | 4.79% (inactive) | 
9 | CC(NC(C)(C)C)C(=O)c1cccc(Cl)c1 (centres undefined) | 19.4% (inactive) | 
10 | C=C(C)[C@H]1CN[C@H](C(=O)O)[C@H]1CC(=O)O | 17.5% (inactive) | 
11 | O=C(CCCN1CCC2(CC1)C(=O)NCN2c1ccccc1)c1ccc(F)cc1 | 15.7% (inactive) | 
12 | O=c1[nH]oc2c1CCNC2 | 16% (inactive) | 
13 | NCCc1ccc(O)cc1 | 19.7% (inactive) | 
14 | CC(C)N(CCC(C(N)=O)(c1ccccc1)c1ccccn1)C(C)C (centres undefined) |  | inactive
